Results: PubChem BioAssay (EPA / NIEHS)
Several values for one entry are separate records, joined by “and”; a condition that tells them apart may be missing. Equal entries are not always repeated. Records with an inconclusive call do not appear. Activity calls are given as the source filed them. Rule for the calls: active = hit-call score of the fitted dose curve at least 0.9, where 1 is the maximum; inconclusive = response in the unintended direction; inactive = score below 0.9.

Key:
[1] = ATG_XTT_Cytotoxicity: Cytotoxicity Assessment in the Attagene TRANS-FACTORIAL HepG2 Assay (AID 2283584);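 for AC50: cells exposed to compound for 24 h before reading; active means loss of viability signal versus DMSO baseline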
Summary of the method: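 Viability endpoint from XTT after 24 h chemical exposure of reporter-transfected human HepG2 liver cells; signal loss fitted relative to DMSO negative control.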

[2] = TOX21_p53_BLA_p2_viability: Viability Assessment in the Tox21 HCT-116 p53 Agonism Beta-lactamase Assay, Phase 2 (AID 2283591);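 note: compound exposure lasted 16 h at 37 °C; actives lower the ATP signal meaning cytotoxicity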
Summary of the method: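 Cytotoxicity readout: CellTiter-Glo ATP luminescence, 30 min at room temperature, after the beta-lactamase read. Cells were HCT116 exposed 16 h at 37C to compounds pin-transferred at 217-fold dilution from DMSO stocks.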

[3] = molecular target: Cellular tumor antigen p53 (Homo sapiens) (UniProt P04637); experiment: TOX21_p53_BLA_p2_ratio: Tox21 HCT-116 p53 Agonism Beta-lactamase Assay, Ratio, Phase 2 (AID 2283592)
Sequence of Cellular tumor antigen p53 (Homo sapiens) (P04637 whole entry, looked up): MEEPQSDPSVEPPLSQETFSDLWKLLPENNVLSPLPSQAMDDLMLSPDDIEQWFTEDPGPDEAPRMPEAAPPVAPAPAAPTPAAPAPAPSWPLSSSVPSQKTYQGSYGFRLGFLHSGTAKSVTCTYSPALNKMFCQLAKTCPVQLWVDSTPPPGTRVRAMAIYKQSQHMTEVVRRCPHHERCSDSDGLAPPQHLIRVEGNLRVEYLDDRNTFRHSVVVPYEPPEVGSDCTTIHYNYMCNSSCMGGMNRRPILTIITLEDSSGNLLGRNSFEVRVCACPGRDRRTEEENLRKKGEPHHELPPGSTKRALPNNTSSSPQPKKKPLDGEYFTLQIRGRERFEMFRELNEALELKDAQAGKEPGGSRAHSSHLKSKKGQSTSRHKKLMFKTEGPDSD
Summary of the method: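 Gain-of-signal p53 agonism was scored from the beta-lactamase FRET ratio (460/530 nm, 405 nm excitation) in HCT116 cells treated 16 h at 37C, 5% CO2, with DMSO serving as negative control and baseline.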

[4] = TOX21_p53_BLA_p3_viability: Viability Assessment in the Tox21 HCT-116 p53 Agonism Beta-lactamase Assay, Phase 3 (AID 2283593);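 note: cells exposed to compound for 16 h before reading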
Summary of the method: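 Cellular ATP was quantified by CellTiter-Glo luminescence, read after 30 min at room temperature. Beforehand, HCT116 cells (4000/well) received compound 5 h post-seeding, 217-fold diluted from DMSO, then incubated 16 h at 37C.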

[5] = molecular target: Cellular tumor antigen p53 (Homo sapiens) (UniProt P04637); experiment: TOX21_p53_BLA_p3_ratio: Tox21 HCT-116 p53 Agonism Beta-lactamase Assay, Ratio, Phase 3 (AID 2283596)
Summary of the method: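 HCT116 p53-bla cells (4000/well) given compound in DMSO (217-fold dilution) after 5 h, incubated 16 h at 37C. CCF4-AM substrate 2 h at room temperature; 460/530 nm emission ratio, gain fitted against DMSO.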

[6] = TOX21_p53_BLA_p4_viability: Viability Assessment in the Tox21 HCT-116 p53 Agonism Beta-lactamase Assay, Phase 4 (AID 2283597);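 note: hits lower the luminescence signal meaning cytotoxicity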
Summary of the method: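 Following a 16 h exposure at 37C, the treated HCT116 wells were first read for the FRET ratio. They were then lysed with CellTiter-Glo, and ATP luminescence was recorded after 30 min at room temperature.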

[7] = molecular target: Cellular tumor antigen p53 (Homo sapiens) (UniProt P04637); experiment: TOX21_p53_BLA_p5_ratio: Tox21 HCT-116 p53 Agonism Beta-lactamase Assay, Ratio, Phase 5 (AID 2283599)
Summary of the method: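 Beta-lactamase reporter ratio (blue 460 nm over green 530 nm, 405 nm excitation) after 2 h CCF4-AM loading, in HCT-116 cells exposed 16 h at 37 C to compounds pinned at 217-fold dilution. Increases relative to DMSO baseline scored.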

[8] = TOX21_p53_BLA_p5_viability: Viability Assessment in the Tox21 HCT-116 p53 Agonism Beta-lactamase Assay, Phase 5 (AID 2283600)
Summary of the method: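 After the 460/530 nm beta-lactamase measurement, the wells received an ATP-detection luciferase reagent; signal was read 30 min later at RT. Compound treatment lasted 16 h on cells pre-incubated 5 h post-seeding.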

[9] = molecular target: Cellular tumor antigen p53 (Homo sapiens) (UniProt P04637); experiment: TOX21_p53_BLA_p4_ratio: Tox21 HCT-116 p53 Agonism Beta-lactamase Assay, Ratio, Phase 4 (AID 2283601)
Summary of the method: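 Signal is the blue/green (460nm/530nm) ratio of cleaved versus uncleaved CCF4-AM substrate, read after 2 h substrate loading. Cells were HCT116 carrying the p53-responsive beta-lactamase reporter, dosed 16 h at 37C, 5% CO2; CellTiter-Glo measured in parallel.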

[10] = STM_H9_OrnCyssISnorm_ratio: Stemina devTOX quickPredict H9 human embryonic stem cell (hESC)-based Assay for Ornithine (ORN):Cystine (CYSS) Ratio (AID 2283714)
Summary of the method: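 Steps: H9 hESCs in pluripotent state dosed 72h, medium plus compound renewed every 24h; conditioned medium from the final 24h deproteinized in 40% acetonitrile; ORN and CYSS quantified by UPLC-HRMS with C13 spike-ins; ratio relative to vehicle.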

[11] = tested on: Thyroperoxidase (TPO), gene 54314; experiment: CCTE_Simmons_AUR_rTPO: CCTE's Amplex UltraRed Assay for Thyroperoxidase (TPO) Inhibition, Simmons Lab (AID 2283662);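 for AC50: potency for loss of signal meaning inhibition of peroxidase activity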
Summary of the method: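 Endpoint is decreased Amplex UltraRed fluorescence after a 30-min, 37C reaction of rat thyroid microsomes with 300 uM H2O2. Eight test concentrations (5 nM–87.5 uM final) in 0.5% DMSO, three biological replicates each.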

[12] = CCTE_Simmons_CellTiterGLO_HEK293T: Viability Assessment in CCTE's Assays for Thyroperoxidase (TPO) Inhibition, Simmons Lab (AID 2283665);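 for AC50: cells exposed to compound for 24 h before readout; actives reduce ATP signal below DMSO vehicle meaning cytotoxicity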
Summary of the method: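 HEK293T, 10 000 cells/well, DMEM + 1% FBS; 8-pt titration 5 nM–87.5 uM [final], 0.5% DMSO; 24 hr, 37C, 5% CO2; CellTiter-Glo luminescence; n=3 biological replicates.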

[13] = molecular target: Luciferin 4-monooxygenase (Photinus pyralis) (UniProt P08659); experiment: CCTE_Simmons_QuantiLum_inhib_2: CCTE's Firefly Luciferase Inhibition Assay, Simmons Lab (AID 2283767);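 for AC50: potency for inhibitors that lower luciferase luminescence relative to DMSO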
Sequence of Luciferin 4-monooxygenase (Photinus pyralis) (P08659 whole entry, looked up): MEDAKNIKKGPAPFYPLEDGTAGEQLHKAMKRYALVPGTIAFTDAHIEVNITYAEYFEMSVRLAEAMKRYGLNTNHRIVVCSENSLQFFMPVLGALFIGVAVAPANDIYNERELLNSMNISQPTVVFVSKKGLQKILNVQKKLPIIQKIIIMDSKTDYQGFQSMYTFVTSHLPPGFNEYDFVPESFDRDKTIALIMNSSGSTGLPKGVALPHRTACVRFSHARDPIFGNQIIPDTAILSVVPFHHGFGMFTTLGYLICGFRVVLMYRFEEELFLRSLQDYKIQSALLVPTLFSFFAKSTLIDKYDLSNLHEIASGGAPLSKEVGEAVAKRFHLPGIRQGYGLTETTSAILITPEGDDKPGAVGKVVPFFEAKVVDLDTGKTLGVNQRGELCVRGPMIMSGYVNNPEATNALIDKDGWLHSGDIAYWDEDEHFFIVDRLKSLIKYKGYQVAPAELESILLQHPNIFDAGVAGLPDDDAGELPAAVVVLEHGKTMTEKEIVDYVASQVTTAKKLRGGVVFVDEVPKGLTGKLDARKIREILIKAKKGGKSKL
Summary of the method: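 Luminescence loss relative to DMSO vehicle defines inhibition; detection reagent containing 150 uM D-luciferin and 147 uM dATP (final, pH 7.8) is injected immediately before each read. Enzyme is preincubated with an 8-point titration (5 nM–87.5 uM final) for 30 min at 37C.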

With `CCN=c1cc2oc3cc(NCC)c(C)cc3c(-c3ccccc3C(=O)OCC)c-2cc1C` the AC50 [1] was 32 µM (active), the AC50 [2] was 38.3 µM (active) and 45.9 µM (active) and the AC50 [3] was 16 µM (active) and 6.62 µM (active). The AC50 [4] was 59.6 µM (active) and 36.8 µM (active), the AC50 [5] was 17.8 µM (active) and 31.3 µM (active) and the AC50 [6] was 67.5 µM (active) and 58.2 µM (active). The AC50 [7] was 21.9 µM (active) and 32 µM (active), the AC50 [8] was 60.8 µM (active) and 63.2 µM (active) and the AC50 [9] was 35.8 µM (active) and 44.5 µM (active). The AC50 [10] was 0.0769 µM (active).

In the case of `CCCCCCCC/C=C\CCCCCCCC(=O)OCC(O)CO` (centres undefined), the outcome [1] was “inactive”.

In the case of `CCCCC(CC)COC(=O)c1ccc(N(C)C)cc1` (centres undefined), the outcome [1] was “inactive”, the outcome [2] was “inactive” and the outcome [3] was “inactive”. For the same compound, the outcome [4] was “inactive”, the outcome [5] was “inactive” and the outcome [6] was “inactive”. The outcome [7] was “inactive”, the outcome [8] was “inactive” and the outcome [9] was “inactive”.

For `O=C=Nc1cccc2c(N=C=O)cccc12`, the outcome [1] was “inactive”.

For `Oc1ccc(C2(c3ccc(O)c(C4CCCCC4)c3)CCCCC2)cc1C1CCCCC1`, the AC50 [1] was 33.8 µM (active).

With `CC(=O)C=O` the outcome [1] was “inactive”.

In the case of `CC(C)(C)c1cc(CCC(=O)NCCCCCCNC(=O)CCc2cc(C(C)(C)C)c(O)c(C(C)(C)C)c2)cc(C(C)(C)C)c1O`, the outcome [1] was “inactive”.

In the case of `CCCCCCCC/C=C\CCCCCCCC(=O)N(C)CC(=O)O`, the AC50 [1] was 128 µM (active), the AC50 [2] was 37.1 µM (active) and the AC50 [3] was 51.5 µM (active). For the same compound, the AC50 [4] was 45.1 µM (active), the AC50 [5] was 81.1 µM (active) and the AC50 [6] was 83.3 µM (active). For the same compound, the AC50 [7] was 79.6 µM (active), the AC50 [8] was 43.7 µM (active) and the AC50 [9] was 83.7 µM (active). The AC50 [11] was 16.4 µM (active), the AC50 [12] was 24.4 µM (active) and the outcome [13] was “inactive”.

For `CC(O)C#CC(C)O` (centres undefined), the outcome [2] was “inactive”, the outcome [3] was “inactive” and the outcome [4] was “inactive”. The outcome [5] was “inactive”, the outcome [6] was “inactive” and the outcome [7] was “inactive”. For the same compound, the outcome [8] was “inactive” and the outcome [9] was “inactive”.

In the case of `CCCCOC(=O)C(C)O` (centres undefined), the outcome [1] was “inactive”, the outcome [3] was “inactive” and the outcome [4] was “inactive”. For the same compound, the outcome [5] was “inactive”, the outcome [6] was “inactive” and the outcome [7] was “inactive”.

In the case of `COC(=O)c1ccc(C=O)cc1`, the outcome [1] was “inactive”, the outcome [3] was “inactive” and the outcome [5] was “inactive”. The outcome [7] was “inactive”, the outcome [8] was “inactive” and the outcome [9] was “inactive”.

With `Cc1ccc(O)cn1` the outcome [1] was “inactive”, the outcome [11] was “inactive” and the outcome [12] was “inactive”. The outcome [13] was “inactive”.

In the case of `CCOC(=O)CCC(C)=O`, the outcome [2] was “inactive”, the outcome [3] was “inactive” and the outcome [5] was “inactive”. The outcome [7] was “inactive”, the outcome [8] was “inactive” and the outcome [9] was “inactive”.

With `O=c1[nH]cccc1O` the outcome [1] was “inactive”, the AC50 [11] was 0.115 µM (active) and the outcome [12] was “inactive”. For the same compound, the outcome [13] was “inactive”.

For `Cc1cc(=O)[nH]c(C(C)C)n1`, the outcome [2] was “inactive”, the outcome [3] was “inactive” and the outcome [4] was “inactive”. For the same compound, the outcome [5] was “inactive”, the outcome [6] was “inactive” and the outcome [7] was “inactive”. The outcome [8] was “inactive” and the outcome [9] was “inactive”.

For `CC(C)Nc1ccc(NC(C)C)c2c1C(=O)c1ccccc1C2=O`, the outcome [3] was “inactive”, the outcome [5] was “inactive” and the outcome [7] was “inactive”. The outcome [8] was “inactive” and the outcome [9] was “inactive”.

In the case of `CC(C)(C)c1cc(Cc2cc(C(C)(C)C)c(O)c(C(C)(C)C)c2)cc(C(C)(C)C)c1O`, the outcome [1] was “inactive”, the AC50 [11] was 12.1 µM (active) and the outcome [13] was “inactive”.

In the case of `CCCCCCCCCCCCCCCCC`, the outcome [4] was “inactive”, the outcome [5] was “inactive” and the outcome [7] was “inactive”. For the same compound, the outcome [9] was “inactive”.

With `O=c1cccc[nH]1` the outcome [1] was “inactive”, the outcome [11] was “inactive” and the outcome [12] was “inactive”. For the same compound, the outcome [13] was “inactive”.

In the case of `CCOC(=O)C1CC(=O)C(=C(O)C2CC2)C(=O)C1` (centres undefined), the outcome [3] was “inactive”, the outcome [5] was “inactive” and the outcome [6] was “inactive”. For the same compound, the outcome [8] was “inactive” and the outcome [9] was “inactive”.

In the case of `O=S(=O)(O)c1ccc(Cl)cc1`, the outcome [1] was “inactive”, the outcome [2] was “inactive” and the outcome [6] was “inactive”. The outcome [8] was “inactive” and the outcome [9] was “inactive”.

In the case of `CCC(=O)OC(C)c1ccccc1` (centres undefined), the outcome [1] was “inactive”, the outcome [2] was “inactive” and the outcome [3] was “inactive”. For the same compound, the outcome [5] was “inactive”, the outcome [7] was “inactive” and the outcome [8] was “inactive”. The outcome [9] was “inactive”.

In the case of `C=CCOC(=O)CC(C)C`, the outcome [1] was “inactive”, the outcome [2] was “inactive” and the outcome [3] was “inactive”. The outcome [4] was “inactive”, the outcome [6] was “inactive” and the outcome [7] was “inactive”. The outcome [8] was “inactive” and the outcome [9] was “inactive”.

For `CCCCOC(=O)[C@H](C)O`, the outcome [3] was “inactive”, the outcome [5] was “inactive” and the outcome [7] was “inactive”. The outcome [8] was “inactive” and the outcome [9] was “inactive”.

With `CN(N=O)C(=O)N[C@@H]1[C@@H](O)[C@H](O)[C@@H](CO)O[C@@H]1O` the outcome [2] was “inactive”, the outcome [3] was “inactive” and the outcome [4] was “inactive”. The outcome [5] was “inactive”, the outcome [6] was “inactive” and the outcome [7] was “inactive”. For the same compound, the outcome [8] was “inactive” and the outcome [9] was “inactive”.

With `Cc1ccc([N+](=O)[O-])c(C)c1` the outcome [1] was “inactive”, the outcome [2] was “inactive” and the outcome [3] was “inactive”. For the same compound, the outcome [4] was “inactive”, the outcome [5] was “inactive” and the outcome [7] was “inactive”. The outcome [8] was “inactive” and the outcome [9] was “inactive”.

With `CC(=O)CCC(C)C` the outcome [2] was “inactive”, the outcome [3] was “inactive” and the outcome [4] was “inactive”. The outcome [5] was “inactive”, the outcome [6] was “inactive” and the outcome [7] was “inactive”. The outcome [8] was “inactive” and the outcome [9] was “inactive”.

With `CC(C)CC=C(C=O)c1ccccc1` the outcome [2] was “inactive”, the outcome [4] was “inactive” and the outcome [5] was “inactive”. For the same compound, the outcome [6] was “inactive” and the outcome [9] was “inactive”.

With `CCCCCCCCCCCCCC[P+](CCCC)(CCCC)CCCC` the AC50 [1] was 8.53 µM (active), the AC50 [11] was 47.9 µM (active) and the AC50 [12] was 4.44 µM (active). The AC50 [13] was 83 µM (active).

With `CCC/C=C/CO` the outcome [1] was “inactive”, the outcome [2] was “inactive” and the outcome [3] was “inactive”. For the same compound, the outcome [5] was “inactive”, the outcome [7] was “inactive” and the outcome [8] was “inactive”. The outcome [9] was “inactive”.
